Key:
Assay in all cases: PBM binding z-score (relative to random genomic background probes); higher = stronger binding; sequences stand for … in GC…GCGATTGACAGCGTAGAATGAAGG
[1] = system: FXR:RXRa (NR concentration 270 nM, RXRa partner concentration 90 nM)
In short: (§1)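 Antibodies against each partner of ligand-free nuclear receptor dimers (one per run) detected binding on custom Agilent 4×180K protein-binding microarrays after 1 h incubation. The double-stranded probes had 34-nt variable regions carrying direct-repeat seeds, single-nucleotide variants, half-site ablations and random human genomic background sequences. Binding z-scores, from regression-normalized fluorescence, use the random background probes as reference.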

[2] = system: LXRa:RXRa (NR concentration 270 nM, RXRa partner concentration 90 nM)
In short: as §1

[3] = system: LXRa homodimer (NR concentration 270 nM)
In short: as §1

[4] = system: LXRb:RXRa (NR concentration 270 nM, RXRa partner concentration 90 nM)
In short: as §1

[5] = system: LXRb homodimer (NR concentration 270 nM)
In short: as §1

[6] = system: PPARa:RXRa (NR concentration 270 nM, RXRa partner concentration 90 nM)
In short: as §1

[7] = system: PPARg:RXRa (NR concentration 180 nM, RXRa partner concentration 90 nM)
In short: as §1

[8] = system: PPARg:RXRa 270nM:90nM, anti-RXR (NR concentration 270 nM, RXRa partner concentration 90 nM)
In short: as §1

[9] = system: PPARg:RXRa 30nM:10nM, anti-RXR (NR concentration 30 nM, RXRa partner concentration 10 nM)
In short: as §1

[10] = system: PPARg:RXRa 90nM:30nM, anti-RXR (NR concentration 90 nM, RXRa partner concentration 30 nM)
In short: as §1

Sequence	PBM binding z-score [1]	PBM binding z-score [2]	PBM binding z-score [3]	PBM binding z-score [4]	PBM binding z-score [5]	PBM binding z-score [6]	PBM binding z-score [7]	PBM binding z-score [8]	PBM binding z-score [9]	PBM binding z-score [10]
CAGACTGGGGCAAAGGTTACCATACTCAGTACGA	2.11	2.13	0.0267	2.49	-0.226	5.94	10.9	8.6	9.03	10.1
CGAACTAGGTCATTGACAGCACAGTGAATAGTAA	4.2	2.64	0.265	2.07	0.329	4.78	7.32	6.23	3.86	5.6
CCCACTGGGGCAAGGTTACCATAACGCACAGCCA	0.184	0.769	-0.0723	0.417	-0.882	2.46	4.81	4.76	1.92	4.56
CAAACTAGGTCAGGAGGTCAAAGTCCGCTTCCCG	5.51	5.22	4.23	4.39	1.11	5.91	8.99	7.3	5.95	7.43
ATCTCTAGGTAACAACTTCAGTGAAAGAGAGGAC	0.55	0.485	0.102	0.396	0.978	0.493	0.782	0.618	0.652	0.573
CAAACTAGGTCACGGAGGTCAAAGTCCGTGCGTA	7.4	6.23	6.45	5.9	1.36	6.83	10.4	8.3	7.09	8.25
GATCGGAGGACAAGGTCAGAGCTTTGTCCGTAGA	1.55	1.42	-0.502	0.993	-1.3	2.42	1.07	2	-0.141	1.17
CGAACTAGGACAGAACAGGACAGTGAAGGATGAT	-0.286	-0.561	-0.364	-0.706	-0.58	-0.0263	1.23	0.13	0.00825	0.0847
TCTTGTAGATAAAGCAGGTTAAGAAAGCCTGAGT	0.606	0.66	-0.172	0.585	-0.647	1.06	-0.166	1.54	2.82	2.17
GGATATAGGTAATACAAGGTGAAAGTCCGATTGT	1.08	2.72	0.722	1.12	0.202	2.58	2.63	2.51	0.801	1.87
GCAGACAGGTGAAATGCAGGTAACTCAGGGTGGC	-0.157	0.0887	-0.625	-0.157	-0.898	1.23	0.71	0.196	-0.445	0.00263
GCGACTAGGGCAAAGCAGGTTACCATAAGGTTGG	0.0913	0.121	-0.0293	-0.376	-1.03	1.17	1.63	1.77	-0.187	0.722
CAAACTAGGTCACCGGTAGGTCAAAGTCCGCATG	5.71	4.92	3.87	4.52	0.66	5.98	9.32	7.44	5.74	7.12
TCATATAGGTAATACAGGTGATAGTCGGCATCTA	0.719	1	0.507	0.789	0.315	1.36	1.6	2.3	3.98	3.1
TAGCCTATGTCATTGGGCCAGTATAGTACGCATC	-0.278	-0.41	-0.519	-0.0433	-0.648	0.0352	0.577	0.178	0.0263	0.065
CCTAGTTGGTCAGTAGGTCACACACCGGATATGA	1.75	1.75	1.22	1.64	0.533	3.62	4.58	4.46	2.18	3.85
GCTTACGGTTCAAAGGTTATAGCATGAATAGAAT	4.43	4.34	0.505	4.04	-0.0859	5.44	4.71	5.6	2.92	5.08
TCGAGTAGGTTAGTCGGGGTATTCAGCCAACATA	0.000404	-0.0351	-0.315	0.411	-0.451	0.421	-0.245	0.44	1.24	0.688
CGAACTAGGTCATCCAGGACAGTGAGTACATTGA	4.32	2.81	0.741	1.9	0.24	4.49	7.45	6.5	3.99	5.85
CCTACTGGGCCATCAGGTCGTTGATATCAACGTT	-0.00658	-0.372	-0.231	-0.0218	-0.541	0.992	1.22	2.22	0.274	1.41
CCTATTAGTTGACCTTAAGGGCAACCGAAGCTCG	6.12	4.18	2.42	4	1.3	4.75	1.81	3	1.29	2.42
ACTATTAGTTTACTTAGGGCAACCGATACGACGC	0.0954	0.173	0.422	0.0496	0.375	0.0302	0.985	0.261	0.394	0.541
ATCGAAAGCTCGAGGTGAGTATAGAGAAAGGGAA	-0.382	-0.596	-0.515	-0.793	-0.851	-0.028	0.163	-0.516	-0.268	-0.554
GCGACTGGGGCGTCAGCAGGTTACCATAACTTAA	-0.381	-0.378	-0.324	0.262	-1.19	0.425	0.0029	-0.411	-0.842	-0.965

Sequence	PBM binding z-score [1]	PBM binding z-score [2]	PBM binding z-score [3]	PBM binding z-score [4]	PBM binding z-score [5]	PBM binding z-score [6]	PBM binding z-score [7]	PBM binding z-score [8]	PBM binding z-score [9]	PBM binding z-score [10]
CCTAGTTGGTCAGGAGGTCACCCACCGGATATGA	3.56	3.31	1.59	3.13	0.503	4.04	2.76	3.87	1.01	2.98
CCGAGTAGGTGATGGGGCATTCAGGCAACGGTGA	-0.0189	-0.218	-0.529	-0.326	-1.01	1.72	3.51	4.41	2.46	4.61
CGTCAAAGTTCAAGGTAACATAACAGAAAGCAGC	6.08	5.39	2.7	3.37	1.22	4.67	4.56	5.16	2.16	3.9
TCTTGTAGATCAACAGGAGGATAAGAAAGATCGA	0.307	0.0206	-0.000187	0.226	-0.349	0.337	0.379	0.997	2.56	1.61
TCATATAGGTAAATGCTAGGTGAAAATCCGATCT	0.903	0.851	0.275	0.71	0.611	1.17	0.91	1.95	4.01	3.06
ATCTCTTGGTAAGACTCAGTTCAGTGAAGAACGC	0.584	0.976	0.839	0.676	1.08	0.0896	-0.159	0.141	0.448	0.216
CCTTACGGGTTACGAGGTTATAGCACGACGAGCG	1.8	2.11	0.0451	1.8	-0.317	3.36	2.89	3.03	0.671	1.8
TCTTGTAGATCAACAGGAGGTTAAGTAAGATCGA	0.451	1.3	0.363	1.17	-0.23	1.52	-0.0593	1.22	2.44	1.51
TTACCAAGGTGACGGTCGTTGATCCCTCTGTAGA	1.07	0.963	-0.313	0.464	-0.534	1.5	0.654	1.29	0.738	0.929
CCTACTGGGCGAAAAAGGTCATTGATGCCGATAA	3.16	3.79	2.59	3.91	-0.182	4.45	1.67	3.1	0.977	1.93
TTACCAAGGCGAAGGTCGTTGATCCCTCTGTAGA	1.8	1.55	-0.229	1.43	-0.992	2.44	3.98	5.81	3.02	5.86
GCTGCTAGGTCAACTGATGGTAAGCTAAAGCTCG	3.67	2.53	-0.233	1.66	-0.0534	3.56	2.6	2.85	0.773	2.04
ACAGACAGGTGAGTGAGGGTAACTCAGCTGGACG	0.174	0.269	-0.243	-0.0988	-0.478	0.503	0.629	0.0987	-0.248	-0.159
CCTACTGGGCCAAAAAGGTCGTTGATGCCGATAA	0.402	0.901	0.0143	1.24	-0.786	2.45	1.08	1.81	0.344	1.24
TAGCCTGGGTCAGATCGGGCCAGTATACGCTATA	1.63	0.208	-0.918	0.153	-0.84	1.32	0.579	0.64	-0.488	0.167
AGAACGAGGTTATTAAGATCAGGGAATTGCGGTC	1.44	1.34	-0.0763	1.09	-0.115	2.15	1.26	1.68	0.389	0.958
GCTATTAGTTGCAAGGGCAACCGAATGATTCTCG	0.225	0.26	-0.0244	0.193	0.0622	0.193	0.483	0.912	0.0952	0.546
CTACCACGGTGAACAAGGTCGTTGATTACTATTC	0.517	0.708	0.301	1.4	-0.058	1.28	0.357	0.508	-0.252	0.141
CGAACTAGGTCATCCAGGCCAGTGAATACATTGA	4.42	2.58	0.198	1.84	-0.0916	4.97	7.7	6.3	3.77	5.63
GCTCGGAGGACAAGGTCGGAGCTTTGTCCGTAGA	-0.163	-0.153	-0.91	-0.475	-1.14	0.143	-1.09	-0.163	-1.12	-0.578
CCTTACGCGTCAAGGTTATAGCACGGGTGGTACG	0.452	0.749	0.096	0.771	0.153	1.14	0.691	-0.0885	-0.308	0.0411
CCTAGCAGGCCAATCTGGGTCAGTCAAGGCTTGA	0.816	0.419	-0.663	0.0551	-1.41	1.97	0.228	0.88	-0.729	0.114
CATACTAGGTCACGAAAGGTCAAAGTCGAATGAC	7.5	8.25	8.77	7.29	3.6	6.39	9.53	7.93	6.31	8.01
CGTCCAAGATCAAGGTCAGTGAAAGAGACTCGAA	1.53	1.53	0.459	1.7	-0.296	2.7	0.906	1.19	0.0233	0.76

Reference: the supplement of paper PMC6555819
